Results reported in PubChem BioAssay (Tox21).
Values joined by “and” are separate entries in the source; they are usually repeats but may differ in a detail not shown here. Equal values may be shown once. Records with an inconclusive call do not appear. A call without a number means that no potency is given here. Some structures have more than one record in an assay (separate samples or runs), and their calls can disagree. Active and inactive are the calls of the source. Unless noted, the call rests on the fitted dose curve; in most records, active means well fitted curve in the direction sought with a large enough effect in the repeat runs; inconclusive means weak or mixed curves; inactive means no such curve, though single readings can be large; an effect the other way counts as inactive or inconclusive.

Key:
[1] = qHTS assay for small molecules that induce genotoxicity in human embryonic kidney cells expressing luciferase-tagged ATAD5 (AID 651632); further: nearly all actives have a fitted effect of over 15% in size
Method in brief: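 Increased luciferase signal from ATAD5-tagged reporter cells indicates DNA-damage-driven ATAD5 induction. HEK293T cells are treated for 16 hr at 37C before detection with Amplite.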

[2] = qHTS assay for small molecule agonists of the p53 signaling pathway - cell viability (AID 651633; calls by dose curve;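 further: p53RE-bla HCT reporter cells with a stable beta-lactamase p53 reporter; series mostly up to about 83 µM; nearly all actives have a fitted effect of over 30% in size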)
Method in brief: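 p53RE-bla cells, seeded at 4,000 per well and rested 5 h at 37 C/5% CO2, received compounds in DMSO for 16 h at 37 C. CellTiter-Glo was then added, and luminescence was read after 30 min at room temperature to gauge cytotoxicity.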

[3] = qHTS assay for small molecules that induce genotoxicity in human embryonic kidney cells expressing luciferase-tagged ATAD5 - cell viability (AID 651634; calls by dose curve; further: nearly all actives have a fitted effect of over 25% in size)
Method in brief: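 Cytotoxicity counterscreen in HEK293T cells bearing an ATAD5-luciferase reporter: live-cell protease activity measured by CellTiter-Fluor fluorescence after 15.5 hr compound exposure.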

[4] = qHTS assay for small molecule disruptors of the mitochondrial membrane potential - cell viability (AID 720634; calls by dose curve;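 further: human HepG2 liver cancer cells; series mostly up to about 83 µM; nearly all actives have a fitted effect of over 20% in size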)
Method in brief: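 After overnight attachment at 37 C, HepG2 cells received compound or DMSO vehicle for 1 hr. Viability is then taken from ATP-driven luminescence following a 30 min room-temperature CellTiter-Glo step.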

[5] = qHTS assay for small molecule disruptors of the mitochondrial membrane potential (AID 720635); further: potency means the concentration at half of the fitted maximal effect
Method in brief: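 HepG2 cells (2,000/well) attached overnight at 37C, then took compound for 1 hr at 37C, 5% CO2. Mito-MPS dye was added for 30 min; fluorescence was read at 490/535 nm (monomers) and 540/590 nm (aggregates).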

[6] = qHTS assay to test for compound auto fluorescence at 590 nm (red) in HepG2 cells (AID 720674)
Method in brief: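 Intrinsic compound fluorescence in the red window (Ex/Em 540/590 nm) is measured in attached HepG2 cells exposed for 1 hr, DMSO vehicle as baseline, benchmarked to Rose Bengal sodium.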

[7] = qHTS assay to test for compound auto fluorescence at 535 nm (green) in HepG2 cells (AID 720675)
[8] = qHTS assay to test for compound auto fluorescence at 460 nm (blue) in HEK293 cells (AID 720678)
Method in brief: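 Measured: blue fluorescence (Ex 405/Em 460 nm) of compound-treated HEK293 cells, incubated overnight at 37C with 5% CO2 and scaled to triamterene equivalents.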

[9] = qHTS assay to test for compound auto fluorescence at 590 nm (red) in HEK293 cells (AID 720679)
Method in brief: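 Using HEK293 cells at 2,000 per well, the screen added 23 nL of each compound after cell attachment and incubated overnight (37C, 5% CO2). The plate reader then captured red-label fluorescence, Ex/Em 540/590nm.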

[10] = qHTS assay for small molecule agonists of the p53 signaling pathway (AID 651631; calls by dose curve; further: nearly all actives have a fitted effect of over 15% in size)
Method in brief: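 Stably transfected HCT-116 cells (beta-lactamase behind p53 response elements) get compounds after a 5 h settling period; 16 h later at 37 °C, FRET substrate is loaded and fluorescence read after 2 h.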

Compound | outcome [1] | outcome [2] | outcome [3] | Potency [4] | Potency [5] | outcome [6] | outcome [7] | outcome [8] | outcome [9] | outcome [10]
Cc1ccccc1O | inactive | inactive | inactive | inactive | inactive | inactive | inactive | inactive | inactive | 
Cn1cc(-c2ccccc2)c(=O)c(-c2cccc(C(F)(F)F)c2)c1 | inactive | inactive | inactive | inactive | inactive | inactive | inactive | inactive |  | 
CN1C(=O)CN=C(c2ccccc2)c2cc(Cl)ccc21 |  | inactive | inactive | inactive | inactive | inactive | inactive | inactive | inactive | inactive
CC(NC(C)(C)C)C(=O)c1cccc(Cl)c1 (centres undefined) | inactive | inactive | inactive | inactive |  | inactive | inactive | inactive |  | 
Nc1ccc(Cc2ccc(N)cc2)cc1 | inactive | inactive | inactive | inactive | inactive | inactive | inactive | inactive |  | 
O=S(=O)(c1ccc(O)cc1)c1ccc(O)cc1 | inactive | inactive | inactive | inactive |  | inactive | inactive | inactive |  | 
C=C(C)CCl | inactive | inactive | inactive | inactive | inactive | inactive | inactive | inactive | inactive | 
CC(C)=C[C@@H]1[C@@H](C(=O)OCc2coc(Cc3ccccc3)c2)C1(C)C | inactive | inactive | inactive | inactive | 23.7 µM (active) | inactive | inactive | inactive | inactive | 
O=C(O)c1ccccn1 | inactive | inactive | inactive | inactive | inactive | inactive | inactive | inactive |  | 
O=[N+]([O-])c1ccc([As](=O)(O)O)cc1 | inactive | inactive | inactive | inactive | inactive | inactive | inactive | inactive |  | 
C1CC2OC2CC1C1CO1 (centres undefined) | inactive | inactive | inactive | inactive | inactive | inactive | inactive | inactive | inactive | 
CC1C=[C-]C=C1.[C-]#[O+].[C-]#[O+].[C-]#[O+].[Mn] | inactive | inactive | inactive | inactive |  | inactive | inactive | inactive |  | 
CC(C)NC(=O)N1CC(=O)N(c2cc(Cl)cc(Cl)c2)C1=O | inactive | inactive | inactive | inactive | inactive | inactive | inactive | inactive | inactive | 
COCCl | inactive | inactive | inactive | inactive |  | inactive | inactive | inactive | inactive | inactive
Cc1ccc(N)cc1N | inactive | inactive | inactive | inactive |  | inactive | inactive |  | inactive | inactive
O=S(=O)(c1ccc(Cl)cc1)c1cc(Cl)c(Cl)cc1Cl | inactive | inactive | inactive | inactive | 12.2 µM (active) and 13.7 µM (active) | inactive | inactive | inactive |  | 
c1ccc2c(c1)oc1ccccc12 | inactive | inactive | inactive | inactive | inactive | inactive | inactive | inactive | inactive | 
CC(C)N1C(=O)c2ccccc2NS1(=O)=O | inactive | inactive | inactive | inactive | inactive and 48.6 µM (active) | inactive | inactive | inactive | inactive | 
[N-]=[N+]=[N-] | inactive | inactive | inactive | inactive |  | inactive | inactive | inactive | inactive | inactive
Nc1ccc(Br)cc1 | inactive | inactive | inactive | inactive |  | inactive | inactive | inactive |  | 

Compound | outcome [1] | outcome [2] | outcome [3] | Potency [4] | Potency [5] | outcome [6] | outcome [7] | outcome [8] | outcome [9] | outcome [10]
Cc1[nH]c(=O)n(C(C)(C)C)c(=O)c1Cl | inactive | inactive | inactive | inactive | inactive | inactive | inactive | inactive | inactive | 
C#CC(C)(C)NC(=O)c1cc(Cl)cc(Cl)c1 | inactive | inactive | inactive | inactive |  | inactive | inactive | inactive |  | 
C#CCN(C)[C@H](C)Cc1ccccc1 | inactive | inactive | inactive | inactive |  | inactive | inactive | inactive | inactive | 
COc1ccc2c3c1O[C@H]1[C@@H](O)C=C[C@H]4[C@@H](C2)N(C)CC[C@@]341 | inactive | inactive | inactive | inactive |  | inactive | inactive | inactive |  | 
Cc1ccc(N)cc1Cl | inactive | inactive | inactive | inactive |  | inactive | inactive | inactive |  | 
O=Cc1cccc(Oc2ccccc2)c1 | inactive |  | inactive | inactive |  | inactive | inactive | inactive | inactive | 
CCOP(=S)(OCC)SCCSCC | inactive | inactive | inactive | inactive |  | inactive | inactive | inactive | inactive | 
CCCN(CCC)c1c([N+](=O)[O-])cc(C(F)(F)F)cc1[N+](=O)[O-] | inactive | inactive | inactive | inactive |  | inactive | inactive | inactive |  | 
CCC(C)(CC)c1cc(NC(=O)c2c(OC)cccc2OC)on1 | inactive |  | inactive | inactive |  | inactive | inactive | inactive |  | 
COC(=O)c1ccccc1N |  | inactive | inactive | inactive | inactive | inactive | inactive | inactive | inactive | 
CON(C)C(=O)Nc1ccc(Cl)c(Cl)c1 | inactive | inactive | inactive |  | 61.4 µM (active) and 43.3 µM (active) | inactive | inactive | inactive | inactive | 
O=c1n(Cl)c(=O)n(Cl)c(=O)n1Cl | inactive | inactive | inactive | inactive |  | inactive | inactive | inactive | inactive | 
OCCN(CCO)CCO |  |  | inactive |  |  | inactive | inactive | inactive | inactive | 
Clc1cccc(Cl)c1Cl |  | inactive | inactive | inactive | inactive | inactive | inactive | inactive | inactive | 
CN(C)[C@@H]1C(=O)C(C(N)=O)=C(O)[C@@]2(O)C(=O)C3=C(O)c4c(O)cccc4[C@@](C)(O)[C@H]3C[C@@H]12 |  | inactive | inactive | inactive |  | inactive | inactive | inactive | inactive | 
COP(N)(=O)SC (centres undefined) | inactive | inactive | inactive | inactive |  | inactive | inactive | inactive | inactive | 
CC(C)(C)C(O)(CCc1ccc(Cl)cc1)Cn1cncn1 (centres undefined) | inactive | inactive | inactive | inactive |  | inactive | inactive | inactive |  | 
Clc1ccccc1Cl | inactive | inactive | inactive | inactive |  | inactive | inactive | inactive | inactive | 
CC(C)C#N | inactive | inactive | inactive | inactive |  | inactive | inactive | inactive |  | 
CC(C)OC(=O)Nc1ccccc1 | inactive | inactive | inactive | inactive |  | inactive | inactive | inactive | inactive | 

Compound | outcome [1] | outcome [2] | outcome [3] | Potency [4] | Potency [5] | outcome [6] | outcome [7] | outcome [8] | outcome [9] | outcome [10]
Cc1ccc([N+](=O)[O-])cc1C | inactive | inactive | inactive | inactive |  | inactive | inactive | inactive | inactive | 
O=c1ccc(=O)[nH][nH]1 |  | inactive | inactive | inactive |  | inactive | inactive | inactive | inactive | 
CCCCN(CCCC)SN(C)C(=O)Oc1cccc2c1OC(C)(C)C2 | inactive |  | inactive | inactive |  | inactive | inactive | inactive | inactive | 
NCC(O)c1ccc(O)cc1 (centres undefined) | inactive | inactive | inactive | inactive |  | inactive | inactive | inactive | inactive | 
O=C1CCCN1 | inactive | inactive | inactive | inactive |  | inactive | inactive | inactive | inactive | 
CC(C)C1(C)N=C(c2nc3ccccc3cc2C(=O)O)NC1=O (centres undefined) | inactive | inactive | inactive | inactive |  | inactive | inactive | inactive | inactive | 
CC(=O)C=C(C)C | inactive |  | inactive | inactive | inactive | inactive | inactive | inactive | inactive | 
CC(C)OC(=O)Nc1cccc(Cl)c1 | inactive | inactive | inactive |  | 47.9 µM (active) and 24.3 µM (active) | inactive | inactive | inactive | inactive | 
c1ccc2c(c1)Oc1ccccc1O2 | inactive | inactive | inactive | inactive |  | inactive | inactive | inactive | inactive | 
BrCCBr | inactive | inactive | inactive | inactive |  | inactive | inactive | inactive | inactive | 
Oc1ccccc1Cl | inactive | inactive | inactive | inactive |  | inactive | inactive | inactive |  | 
Nc1c(Cl)c(Cl)nc(C(=O)O)c1Cl | inactive | inactive | inactive | inactive |  | inactive | inactive | inactive | inactive | 
C1CN2CCN1CC2 | inactive | inactive | inactive |  |  | inactive | inactive | inactive | inactive | 
CN(C)N=O | inactive | inactive | inactive | inactive |  | inactive | inactive | inactive |  | 
CCNc1nc(NC(C)(C)C)nc(SC)n1 | inactive | inactive | inactive | inactive |  | inactive | inactive | inactive | inactive | 
[O-][Cl+2]([O-])O |  | inactive |  | inactive | inactive | inactive | inactive | inactive |  | 
CCNc1nc(NC(C)C)nc(SC)n1 | inactive | inactive | inactive | inactive |  | inactive | inactive | inactive | inactive | 
CCCN(CCC)N=O | inactive | inactive | inactive | inactive |  | inactive | inactive | inactive | inactive | 
C[C@]12CC[C@H]3[C@@H](CC[C@@]45O[C@@H]4C(O)=C(C#N)C[C@]35C)[C@@H]1CC[C@@H]2O | inactive | inactive | inactive | inactive |  | inactive | inactive | inactive | inactive | 
